From PubChem BioAssay (NCI)
About 83,000 compounds went through this panel and 20% of them were active in at least one assay; those are over-represented in the sample as a whole.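 How to read the values: 0–100, growth inhibition (40 = 60% inhibited); 0, no net growth; -100 to 0, cell death (-40 = 40% of starting cells died; -100 = all dead).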 Unmarked numbers belong to inactive results. Calls of active or inactive are those of the source. Rule for the calls: active = growth percent below 10; inactive = the rest.

What follows are compounds tested on SF-295 CNS (assay: NCI-60 one-dose screen, 48 h (100 = growth as untreated, 0 = no growth, -100 = all killed)). Conditions: 10 µM unless noted.

Structure (SMILES)	growth
CC1=N/C(=C\c2cccc(Br)c2)C(=O)O1	108%
O=C1C=CC(=O)c2c1nc1n2CCCC1	95.8%
Cc1ccc2c(NCCCN(C)C)c3c(C)nn(C)c3nc2c1	30.2%
COC(=O)[C@H](C(C)C)n1c(=O)c2cc(OC)c(OC)cc2c2cnc3[nH]ccc3c21	25.2%
NCCN1CCN(c2nccc(-c3ccc4ccccc4c3)n2)CC1	90.1%
Oc1cccc(Nc2nccc(-c3ccc4ccccc4c3)n2)c1	25.2%
CN1CCN(c2ccc3nc(-c4ccc5nc(-c6ccc(OCCC(C)(C)C)cc6)[nH]c5c4)[nH]c3c2)CC1	50.9%
CCOC(=O)C(CC)n1c(=O)c2cc(OC)c(OC)cc2c2cnc3[nH]ccc3c21 (centres undefined)	65%
O=C(Cn1cc(CN2C(=O)c3ccccc3S2(=O)=O)nn1)Nc1ccc([N+](=O)[O-])cc1Cl	108%
COc1ccc2[nH]c(=O)c(/C=C/C(=O)c3ccc(Nc4nccc(-c5ccc6ccccc6c5)n4)cc3)cc2c1	101%
Cn1cc(-c2ccc(-c3cn(C)c4ncccc34)[nH]2)c2cccnc21	86.3%
Nc1ccc(Nc2nccc(-c3ccc4ccccc4c3)n2)cc1	64.8%
CCN1CCN(Cc2ccc(NC(=O)Nc3nc4ccc(Oc5ccnc(C(=O)NC)c5)cc4s3)cc2C(F)(F)F)CC1	-23.9% (active)
COCCOc1ccc(-c2nc3ccc(-c4nc5ccc(N6CCN(C)CC6)cc5[nH]4)cc3[nH]2)cc1	48.4%
CCOC(=O)C(=Cc1ccccc1F)C(=O)OCC	111%
O=C(CO[N+](=O)[O-])Nc1ccc(C(=O)/C=C/c2ccc(Cl)cc2)cc1	105%
COc1ccc(-c2cc(-c3cccnc3)nc3sc4c(=O)n(-c5ccc(C)cc5)nnc4c23)cc1OC	96.6%
CN(C)CC(=O)Nc1ccc(Cn2nnc3c2C(=O)c2nnn(Cc4ccc(NC(=O)CN(C)C)cc4)c2C3=O)cc1	-87.4% (active)
COc1ccc2nc3cc(Cl)ccc3c(N3CCN(c4ccnc(N5CCOCC5)n4)CC3)c2c1	88.7%
Oc1ccc(Nc2nccc(-c3ccc4ccccc4c3)n2)cc1	61.4%

Structure (SMILES)	growth
CC[C@H](Nc1nc(N)nc(C)c1C#N)c1nc2cccc(NCc3ccc(C(=O)NO)cc3)c2c(=O)n1-c1ccccc1	-3.97% (active)
CC[C@H](Nc1cc(C)nc(N)n1)c1nc2cccc(NCc3ccc(C(=O)NO)cc3)c2c(=O)n1-c1ccccc1	64.2%
CN(C)CCOc1ccc(-c2nc3ccc(-c4nc5ccc(N6CCN(C)CC6)cc5[nH]4)cc3[nH]2)cc1	54.6%
O=C1C(Cl)=C(Cl)C(=O)c2c1nc1n2CCCC1	100%
COc1ccc(-c2cn3c(-c4ccc(OC)cc4)cnc3c(Oc3ccc4c(C)cc(=O)oc4c3)n2)cc1	23.3%
COc1cc2cc(COc3nccc(-c4ccc(Cl)cc4)n3)c(=O)[nH]c2cc1OC	97.6%
CC(C)CC(CC1=CCC2CC1C2(C)C)C1=C(O)C(C)(C)C(=O)C(C)(C)C1=O (centres undefined)	-24.3% (active)
CN(C)C(=O)c1cc2cnc(Nc3ccc(-c4csc5c(=O)cc(N6CCNCC6)oc45)cc3)nc2n1C1CCCC1	15.2%
Nc1nc(-c2ccc(F)cc2)cc(-c2cnn(-c3ccccc3)n2)n1	107%
O=C(CCN1CCOCC1)Nc1ccc(Cn2nnc3c2C(=O)c2nnn(Cc4ccc(NC(=O)CCN5CCOCC5)cc4)c2C3=O)cc1	50.8%
CC1(C)CC(=O)C(c2c(-c3ccccc3)[nH]c3[nH]c(=S)[nH]c(=O)c23)=C(O)C1	152%
O=C(CNC1C2CC3CC(C2)CC1C3)Sc1nnc2sc3ccccc3n12 (centres undefined)	94.2%
COc1c2ccccc2c(OC)c2[nH]c(=O)ccc12	-21.4% (active)
CC(=O)/C(=C/c1cccc(Cl)c1)C(=O)c1ccccc1	96.1%
CN1C2CCC1/C(=C\c1ccc(Cl)cc1)C1=C2[C@@H](c2ccc(Cl)cc2)C(C#N)=C(N)O1 (some centres undefined)	97.8%
O=C(/C=C/c1cccc(Br)c1)c1ccccc1	94.9%
CN1CCN(Cc2ccc(NC(=O)c3[nH]ncc3Nc3ncnc4sccc34)cc2)CC1	24%
CSc1nc(NCCCNc2ccnc3cc(Cl)ccc23)cc(-c2ccccc2)n1	56.9%
C[C@@H]1CC[C@@H]2[C@@H]1[C@H](OC(=O)/C=C/c1ccccc1)[C@]1(c3ccccc3)C[C@@H](OC(=O)CO)[C@@]2(C)O1	96.4%
